The whole screen tested about 310,000 compounds, of which about 14,000 (4.5%) showed an effect of 50% or more. The effect is printed as a negative number. The full list was thinned out, with strong results kept by preference.
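Also: peak tail current of the secondary pulse compared with the same well before compound.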

human ether-à-go-go-related gene (hERG) potassium channel, sequence (Q12809 whole entry, looked up): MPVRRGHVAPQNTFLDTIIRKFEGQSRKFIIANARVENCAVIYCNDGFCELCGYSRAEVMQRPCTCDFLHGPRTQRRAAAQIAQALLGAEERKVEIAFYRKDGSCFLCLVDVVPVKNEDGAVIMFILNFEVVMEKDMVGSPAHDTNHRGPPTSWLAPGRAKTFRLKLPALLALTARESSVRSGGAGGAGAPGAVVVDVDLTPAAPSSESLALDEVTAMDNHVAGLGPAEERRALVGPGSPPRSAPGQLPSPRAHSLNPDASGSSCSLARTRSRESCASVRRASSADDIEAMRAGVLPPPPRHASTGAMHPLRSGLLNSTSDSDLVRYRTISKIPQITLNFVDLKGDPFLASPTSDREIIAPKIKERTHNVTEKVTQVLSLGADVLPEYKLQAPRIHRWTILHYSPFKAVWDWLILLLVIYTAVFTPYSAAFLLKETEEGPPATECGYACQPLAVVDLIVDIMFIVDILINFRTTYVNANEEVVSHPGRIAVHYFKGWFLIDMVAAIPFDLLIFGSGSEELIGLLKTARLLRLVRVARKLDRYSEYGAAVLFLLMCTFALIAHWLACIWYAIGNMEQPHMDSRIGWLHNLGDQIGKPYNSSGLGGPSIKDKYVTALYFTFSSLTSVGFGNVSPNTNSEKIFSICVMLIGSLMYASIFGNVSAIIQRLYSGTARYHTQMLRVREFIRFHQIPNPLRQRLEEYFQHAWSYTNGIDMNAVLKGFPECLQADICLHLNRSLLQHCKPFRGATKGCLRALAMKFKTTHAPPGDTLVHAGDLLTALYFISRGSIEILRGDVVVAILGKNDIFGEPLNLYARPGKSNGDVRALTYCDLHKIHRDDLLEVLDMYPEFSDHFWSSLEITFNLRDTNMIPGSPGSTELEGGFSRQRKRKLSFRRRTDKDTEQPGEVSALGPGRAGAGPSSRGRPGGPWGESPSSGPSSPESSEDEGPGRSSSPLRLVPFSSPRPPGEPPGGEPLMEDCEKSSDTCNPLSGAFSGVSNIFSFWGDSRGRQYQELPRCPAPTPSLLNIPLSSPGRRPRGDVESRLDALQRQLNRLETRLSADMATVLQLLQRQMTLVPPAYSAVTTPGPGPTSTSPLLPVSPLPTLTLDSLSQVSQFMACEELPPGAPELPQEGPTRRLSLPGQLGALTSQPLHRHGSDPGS

The assay concerns the target human ether-à-go-go-related gene (hERG) potassium channel (human, UniProt Q12809). As to the kind of experiment: primary screen, population patch clamp on CHO cells stably expressing hERG; higher = less effect of the substance.
In the case of `O=C(COC(=O)c1ccco1)NCc1ccc(Cl)cc1`, the “hERG current change (%, negative = inhibition) at 10uM” value is 4.21%.
In the case of `Cc1ccc(NC(=O)N(CCCN2CCOCC2)Cc2cc3cc4c(cc3[nH]c2=O)OCO4)cc1` it was -42%.
For `O=C(COC(=O)c1ccc(O)cc1)NC1CCCCCC1`, the “hERG current change (%, negative = inhibition) at 10uM” value stood at 7.22%.
As to `CCOC(=O)N1CCN(Cc2nc(Cc3cccc(C(F)(F)F)c3)no2)CC1`, the “hERG current change (%, negative = inhibition) at 10uM” value was found to be -15%.
On to `CC(=O)c1cccc([N+](=O)[O-])c1`, for which the “hERG current change (%, negative = inhibition) at 10uM” value is 17.7%.
In the case of `Cc1cc2c(=O)n(Cc3ccco3)c(SCC(=O)NCc3ccco3)nc2s1` it was -35.8%; in that of `Cc1ccc(-c2cccc(CN3CCN(C4CCN(C(C)C)CC4)C(CCO)C3)c2)o1` (centres unmarked), -59.4%.
To `CCN(CC)S(=O)(=O)c1ccc(Cl)c(C(=O)NC2CCN(Cc3ccccc3)CC2)c1.Cl` belongs -28.8%.
In the case of `CS(=O)(=O)c1ccc(Cl)c(NC(=O)c2cccc(-n3cnnn3)c2)c1` it was -65.6%; in that of `Brc1ccc(CN2CCN(c3ccccn3)CC2)s1`, -5.6%; in that of `O=C(NCCc1csc(-c2cccc(F)c2)n1)c1ccco1`, -4.61%.
For `CN(C)c1ccc(NC(=O)CN2C3CCCC2CC(NC(=O)c2ccccc2)C3)cc1` (centres unmarked), the “hERG current change (%, negative = inhibition) at 10uM” value was -65.3%.
In the case of `CCN1CCN(Cc2cc(=O)oc3cc4c(cc23)CCC4)CC1` it was -29.7%; in that of `CN(C)c1ccc(/C=N/NC(=O)c2ccco2)cc1`, 1%; in that of `CC(C)C(=O)NNC(=O)c1c(O)c2ccccc2[nH]c1=O`, 10.3%.
As for `CCOc1ccc(CN2CCC(n3nccc3NC(=O)c3ccccc3OC)CC2)cc1`, the “hERG current change (%, negative = inhibition) at 10uM” value is on record as -82.8%.
To `CN(c1ccc(C(=O)NCCSCc2c(F)cccc2Cl)cc1)S(C)(=O)=O` belongs 1.6%; to `Cc1ccc(S(=O)(=O)CCC(=O)OCC(=O)N2c3ccccc3CC2C)cc1` (centres unmarked), 13%.
With `CC1CCCCN1CC(=O)NC(=O)NCc1ccccc1` (centres unmarked), the “hERG current change (%, negative = inhibition) at 10uM” value was 16.8%.
In the case of `O=C1CC(N2CCCCC2)C(=O)N1c1ccccc1` (centres unmarked) it was -3.42%; in that of `CC(C)(C)NC(=O)/C=C/c1cccc(C(F)(F)F)c1`, -8.66%.
As for `Cc1cc(N2CCC(C)CC2)nc2cccc(O)c12`, the “hERG current change (%, negative = inhibition) at 10uM” value is given as -28.7%.
With `Cc1ccc(N2CC(C(=O)N3CCC(C(=O)Nc4nnc(C(C)C)s4)CC3)CC2=O)cc1` (centres unmarked), the “hERG current change (%, negative = inhibition) at 10uM” value was 10.7%.
For the compound `O=C(Nc1ccccc1Cc1ccccc1)c1ccccc1F`, the “hERG current change (%, negative = inhibition) at 10uM” value is -4.48%.
To `CCOC(=O)N1CCN(S(=O)(=O)c2ccc(C)cc2)CC1` belongs 17.9%; to `CCN1/C(=C/c2cc[n+](C)cc2)C=Cc2cc(C)ccc21.[I-]`, -72.2%.
For `Fc1ccccc1CNc1nc(-c2cccnc2)nc2ccccc12`, the “hERG current change (%, negative = inhibition) at 10uM” value is reported as 17.8%.
As for `NC(=O)CSc1nnc(-c2ccccc2Br)n1-c1cccc(C(F)(F)F)c1`, the “hERG current change (%, negative = inhibition) at 10uM” value was determined as -11.9%.
On to `O=c1cc(CN2CCN(C/C=C/c3ccccc3)CC2)c2cc(O)ccc2o1`, for which the “hERG current change (%, negative = inhibition) at 10uM” value is on record as -77.5%.
To `COc1ccccc1N1CCN(CCCOc2ccc(F)cc2)CC1` belongs -71.8%.
For the compound `Cc1ccc(-c2nc(P(=O)(c3ccccc3)c3ccccc3)c(N3CCOCC3)o2)cc1`, the “hERG current change (%, negative = inhibition) at 10uM” value turned out to be -38.3%.
To `COc1ccc(NS(=O)(=O)c2cccc(C(=O)NCC(c3ccco3)N3CCCC3)c2)cc1` (centres unmarked) belongs -36.8%; to `Cc1ccc(NC(=O)CSc2nc3ccccc3c(=O)n2Cc2cccs2)cc1`, 7.4%.
For the compound `CCCCOc1ccc(-c2c(C(=O)Nc3ccccc3)c(C)[nH]c(=S)c2C#N)cc1`, the “hERG current change (%, negative = inhibition) at 10uM” value is recorded as 12.1%.
In the case of `CCC1C(=O)NCCN1C(=O)CCc1nnc(CCc2ccc(OC)cc2)o1` (centres unmarked) it was 21.9%.
In the case of `CCOC(=O)c1c(-c2ccc(C)o2)csc1NC(=O)CSc1nnnn1-c1ccccc1` it was -3.66%.
As for `Cc1ccccc1Nc1nc(N)nc(COC(=O)CCNS(=O)(=O)c2ccccc2)n1`, the “hERG current change (%, negative = inhibition) at 10uM” value was determined as -9.32%.
In the case of `O=C(NCCc1c[nH]c2ccccc12)c1ccco1` it was 3.71%; in that of `CCC(c1nnnn1CCOC)N1CCN(C(=O)c2ccco2)CC1.Cl` (centres unmarked), 9.17%.
For the compound `Cc1sc(NC(=O)c2ccco2)c(C(c2ccc(F)cc2)N2CCN(C)CC2)c1C` (centres unmarked), the “hERG current change (%, negative = inhibition) at 10uM” value is reported as -68.1%.
Regarding `CCOC(=O)c1cnc(SC)nc1Oc1cccc(NS(=O)(=O)c2ccc(F)cc2)c1`, the “hERG current change (%, negative = inhibition) at 10uM” value was -71.2%.
To `Cl.NC(=O)c1ccc(OCCC(O)N2CC=C(c3ccc(F)cc3)CC2)cc1` (centres unmarked) belongs -71.2%; to `COc1ccc2c(c1OC)C(=O)OC2C1c2c(cc3c(c2OC)OCO3)CCN1C.Cl` (centres unmarked), -1.88%; to `CCN(CC(=O)NCCc1ccc(S(N)(=O)=O)cc1)Cc1nc2ccccc2c(=O)[nH]1`, 17.9%.
In the case of `CC1(C)CC2CC(C)(CN2S(=O)(=O)c2cccc(C(=O)OCC(N)=O)c2)C1` (centres unmarked) it was -7.62%; in that of `O=C(COC(=O)c1ccc(Br)cc1)Nc1cccnc1Cl`, -3.51%; in that of `CC1CC(C)(C)NC(=S)N1CCC(=O)Nc1ccc2c(c1)OCCO2` (centres unmarked), 18.3%.
As for `O=S(=O)(c1ccccc1)N1CCN(Cc2ccccc2)CC1`, the “hERG current change (%, negative = inhibition) at 10uM” value was 19.3%.
To `Cc1cccc(C(=O)OCC(=O)c2c(N)n(CC(C)C)c(=O)n(C)c2=O)c1[N+](=O)[O-]` belongs -29.1%; to `COc1ccccc1CNS(=O)(=O)c1ccc(Cl)s1`, -6.4%; to `CC(=O)Nc1ccc(/C=C/C(=O)c2ccc3c(c2)OCCO3)cc1`, -0.901%.
In the case of `CCNCc1nc2cc(Cl)ccc2c(=O)[nH]1.Cl` it was 4.64%; in that of `Cc1cc(C)c(NC(=O)CSc2nc3ccccc3c(=O)n2CCCN2CCOCC2)c(C)c1`, -47.6%; in that of `CCCCCOc1ccc(CSC(=N)N)cc1[N+](=O)[O-].Cl`, -56.7%.
Consider `CCS(=O)(=O)N1Cc2ccccc2CC1C(=O)Nc1cccc(C)c1` (centres unmarked), for which the “hERG current change (%, negative = inhibition) at 10uM” value came out at -4.95%.
To `CCC(C)c1ccccc1N1CC(C(=O)Nc2ccc(S(=O)(=O)N3CCOCC3)cc2)CC1=O` (centres unmarked) belongs -9.78%; to `CC1(C(=O)NC2CCCCC2)CCC(=O)N1Cc1cccs1` (centres unmarked), -0.227%.
As to `COc1cc(OC)cc(C(=O)N/N=C/c2ccc(OC)c(COc3ccc(F)cc3)c2)c1`, the “hERG current change (%, negative = inhibition) at 10uM” value is given as 6.62%.
To `CCCNC(=O)C(Cc1ccc(OC)cc1)NC(=O)c1ccc(C#N)cc1` (centres unmarked) belongs -50.7%; to `CCc1ccc(NC(=S)NC2CC3CCCC(C2)N3Cc2cccs2)cc1` (centres unmarked), -20.4%; to `COc1ccc(C2=NN(C(=O)CSc3nnnn3C)C(c3ccco3)C2)cc1` (centres unmarked), 3.05%.
Take `CC(NC(=O)C1CCCN(S(=O)(=O)c2cccs2)C1)c1ccccc1` (centres unmarked): the “hERG current change (%, negative = inhibition) at 10uM” value is recorded as 6.73%.
In the case of `CCN(CC(=O)Nc1c(F)cccc1F)C(=O)c1ccc2ccccc2n1` it was -19.6%; in that of `CC(=O)c1ccc(OCCNS(=O)(=O)c2ccc(-n3cnnn3)c(C)c2)cc1`, -2.88%.
In the case of `O=C(c1noc2c1CCCC2)N1CCCCC1` it was -0.65%; in that of `COC(=O)c1ccc(-c2nc3ccccc3[nH]2)cc1`, 17.8%.
As for `COc1ccc(Cn2c(=O)oc3ccc(C)cc32)cc1`, the “hERG current change (%, negative = inhibition) at 10uM” value is on record as 1.22%.
To `COC(=O)c1ccc(N2CCN(CC(=O)c3ccc(C)cc3)CC2)c([N+](=O)[O-])c1` belongs -65%; to `COc1ccc(OC)c(NC(=O)CSc2nnc(CNC(=O)COc3ccc(Cl)cc3)o2)c1`, -60.1%.
To `COC(=O)c1ccc([C@H]2C=C(C(=O)O)O[C@@H](OCc3ccc(CO)cc3)C2)cc1` belongs 13.6%.
In the case of `CCCCn1c(O)c(C(CC)=NCCN2CCOCC2)c(=O)[nH]c1=O` it was -15.3%; in that of `CCCNC(=O)C1CCN(S(=O)(=O)c2cccs2)CC1`, 28.1%; in that of `Cc1ccc(OCC(=O)Nc2ccc(C(=O)O)cc2NC(=O)COc2ccc(C)c(C)c2)cc1C`, 6.5%.
For the compound `OCC[C@H]1C[C@H](O)[C@@H](O)[C@]2(OCCc3ccccc32)O1`, the “hERG current change (%, negative = inhibition) at 10uM” value is recorded as 2.59%.
To `CCN1CCN(C(=O)/C=C/c2ccc(C(C)C)cc2)CC1` belongs -35.2%; to `Nc1ccc2nc3c(=O)n(C4CCCCC4)c(=O)[nH]c3nc2c1`, -0.914%.
In the case of `CC(=O)Nc1ccc(N2CCN(Cc3ccccc3)CC2)cc1` it was -14.6%; in that of `COc1ccc(-c2cc(C)no2)cc1S(=O)(=O)N1CCN(c2ccccn2)CC1`, -63.7%; in that of `CN(Cc1ccccc1)S(=O)(=O)c1ccc(Cl)c(C(=O)NCc2ccncc2)c1`, -55.8%.
To `O=C(CCCCCN1C(=O)CCC1=O)Nc1ccc2c(c1)OCCO2` belongs 8.47%.
Turning to `O=C(Nc1ccc(S(=O)(=O)Nc2cnc3ccccc3n2)cc1)c1ccccc1Br`, the “hERG current change (%, negative = inhibition) at 10uM” value was -10.5%.
As to `Fc1ccc(-n2nnc(-c3ccccc3Cl)n2)cc1`, the “hERG current change (%, negative = inhibition) at 10uM” value is 12.2%.
In the case of `CN(C)C(=O)Oc1cccc(OCc2n(C)c3ccccc3[n+]2C)c1.[Cl-]` it was 14.7%.
Turning to `N#Cc1nc(-c2ccco2)oc1N1CCOCC1`, the “hERG current change (%, negative = inhibition) at 10uM” value is on record as 4.48%.
To `O=C(C1CCC1)N1CCC(O)(c2cccc(F)c2)CC1` belongs 14.6%; to `COc1ccc(C)cc1S(=O)(=O)N(CC(=O)N1CCCC1)c1ccccc1`, -37.9%.
In the case of `Cc1ccc(C)c(OCCC(=O)NCCc2ccc(S(N)(=O)=O)cc2)c1` it was 10.7%.
On to `O=S(=O)(NCC(c1cccnc1)N1CCN(Cc2ccccc2)CC1)c1ccc(F)cc1` (centres unmarked), for which the “hERG current change (%, negative = inhibition) at 10uM” value is given as -65%.
To `NS(=O)(=O)c1ccc(CCNC(=O)CCCCCNc2nc(=S)[nH]c3ccccc23)cc1` belongs 24.4%.
